Data taken from PubChem BioAssay (NCATS).
Inconclusive results are not listed. Entries that show only a call come without a potency. Some compounds were tested as several samples or in several runs, with calls that do not always agree. Calls of active or inactive are those of the source. Unless noted, calls follow the shape of the dose curve; as a rule, active = well fitted curve in the direction sought with a large enough effect; inconclusive = small, poorly fitted or top-dose-only effect, or another doubt; inactive = no such curve, though single readings can be large; an effect the other way counts as inactive or inconclusive.

How the values were obtained:
[1] = molecular target: Protein phosphatase 1D (Homo sapiens) (UniProt O15297); test: RapidFire Mass Spectrometry qHTS Assay for Modulators of WT P53-Induced Phosphatase 1 (WIP1) (AID 1347424);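 also: amount of dephosphorylated VEPPL-S-QETFS peptide product formed by WIP1; series mostly up to about 63 µM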
Chain of Protein phosphatase 1D (Homo sapiens) (O15297 whole entry, looked up): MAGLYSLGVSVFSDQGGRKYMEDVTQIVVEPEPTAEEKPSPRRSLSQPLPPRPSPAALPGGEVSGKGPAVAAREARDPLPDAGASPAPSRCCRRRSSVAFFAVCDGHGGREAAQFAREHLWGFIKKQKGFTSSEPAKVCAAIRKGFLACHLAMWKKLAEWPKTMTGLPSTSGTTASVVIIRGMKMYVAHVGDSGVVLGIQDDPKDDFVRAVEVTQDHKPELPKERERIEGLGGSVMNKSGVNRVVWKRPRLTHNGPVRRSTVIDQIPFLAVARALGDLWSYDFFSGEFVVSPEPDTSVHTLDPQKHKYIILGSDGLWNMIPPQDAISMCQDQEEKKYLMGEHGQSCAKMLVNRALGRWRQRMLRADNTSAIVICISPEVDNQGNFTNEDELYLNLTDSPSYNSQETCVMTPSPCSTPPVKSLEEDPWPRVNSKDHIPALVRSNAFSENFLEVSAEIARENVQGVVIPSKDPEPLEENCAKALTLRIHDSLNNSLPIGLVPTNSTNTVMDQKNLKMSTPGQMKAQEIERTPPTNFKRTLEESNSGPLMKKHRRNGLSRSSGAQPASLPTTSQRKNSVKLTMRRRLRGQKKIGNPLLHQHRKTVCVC
Method in brief: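 10 nM WIP1 + cpd, 1 h RT; + 2 uM VEPPL-pS-QETFS, 5 min RT; stop 0.5% formic acid; labelled product standard 1 uM; RapidFire MS. Buffer 50 mM Tris pH 7.5, 30 mM MgCl2, 1 mM TCEP.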

[2] = molecular target: Protein phosphatase 1D (Homo sapiens) (UniProt O15297); test: Rhodamine-PBP qHTS Assay for Modulators of WT P53-Induced Phosphatase 1 (WIP1) (AID 1347425)
Method in brief: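 WIP1 (5 nM final) was preincubated with compound for 1 hour at room temperature. It then dephosphorylated 10 uM VEPPL-pS-QETFS peptide in Tris-HCl pH 7.5 with 30 mM MgCl2. Released Pi was detected by 10 uM Rh-PBP fluorescence (ex 525/em 598 nm) read at 1-min intervals for 11 min, as delta f1 - f0.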

[3] = Primary qHTS for inhibitors of La Crosse Virus (LACV) - induced cell death in SH-SY5Y cells (AID 1508616);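 also: top concentration of the series differs between compounds; higher means more rescue of cells from virus-induced death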
Method in brief: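 SH-SY5Y cells (6000/well) plated 24 h, then given compounds by pin transfer and LACV at 0.01 MOI for 6 days at 37C. Viability measured by ATPLite luminescence, normalized to infected DMSO and uninfected DMSO.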

[4] = molecular target: Calcium and integrin-binding protein 1 (Homo sapiens) (UniProt Q99828); test: Primary qHTS for Identification of Calcium Integrin Binding Protein 1 (CIB1) Competitor (AID 1508620);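 also: GST tagged CIB1 binding a fluorescein labelled alphaIIb integrin peptide tracer; top concentration of the series differs between compounds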
Chain of Calcium and integrin-binding protein 1 (Homo sapiens) (Q99828 whole entry, looked up): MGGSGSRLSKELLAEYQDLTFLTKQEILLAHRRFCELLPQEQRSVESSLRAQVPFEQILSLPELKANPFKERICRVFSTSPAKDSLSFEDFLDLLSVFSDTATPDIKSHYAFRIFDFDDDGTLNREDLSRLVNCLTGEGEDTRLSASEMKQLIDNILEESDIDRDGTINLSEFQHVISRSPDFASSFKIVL
Method in brief: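 CIB1-GST (1 uM final) and compound incubated 15 min at room temperature before adding FITC-alphaIIb peptide tracer (100 nM final). Competition for binding read by fluorescence polarization (ex 480, em 540) after another 15 min at room temperature.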

[5] = Primary qHTS for small molecule stabilizers of the endoplasmic reticulum resident proteome: Secreted ER Calcium Modulated Protein (SERCaMP) assay (AID 1508630)
Method in brief: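 GLuc-SERCaMP-expressing SH-SY5Y cells, pretreated 16 h with compound, are challenged with thapsigargin to empty ER calcium stores; after 4 h, coelenterazine is added directly to the medium and luminescence is imaged.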

[6] = A High-Content qHTS Against Drug Library for the Identification of Small Molecules that Inhibit DYT1 Early Onset Primary Dystonia-Associated Cell Pathology (AID 1645839; calls by dose curve; also: potency is read from the fitted curve at half-maximal effect)
Method in brief: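 In this high-content image screen, delE TorsinA mislocalization in inducible Flp-In 293 cells is scored as %pathology, with cell count serving as the counterscreen. Compound exposure lasts 48 h under tetracycline induction in reduced-serum medium.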

[7] = molecular target: Cytochrome P450 2D6 (Homo sapiens) (UniProt P10635); test: Cytochrome P450 family 2 subfamily D member 6 (CYP2D6) small molecule antagonists: luciferase biochemical (cell-free) qHTS assay (AID 1645840; active = well fitted curve in the direction sought with a large enough effect in the repeat runs; an effect the other way counts as inactive or inconclusive; also: nearly all actives have a fitted effect of over 55% in size; also: potency is read from the fitted curve at half-maximal effect; as to activity change, negative = inhibition: series mostly up to about 57 µM)
Chain of Cytochrome P450 2D6 (Homo sapiens) (P10635 whole entry, looked up): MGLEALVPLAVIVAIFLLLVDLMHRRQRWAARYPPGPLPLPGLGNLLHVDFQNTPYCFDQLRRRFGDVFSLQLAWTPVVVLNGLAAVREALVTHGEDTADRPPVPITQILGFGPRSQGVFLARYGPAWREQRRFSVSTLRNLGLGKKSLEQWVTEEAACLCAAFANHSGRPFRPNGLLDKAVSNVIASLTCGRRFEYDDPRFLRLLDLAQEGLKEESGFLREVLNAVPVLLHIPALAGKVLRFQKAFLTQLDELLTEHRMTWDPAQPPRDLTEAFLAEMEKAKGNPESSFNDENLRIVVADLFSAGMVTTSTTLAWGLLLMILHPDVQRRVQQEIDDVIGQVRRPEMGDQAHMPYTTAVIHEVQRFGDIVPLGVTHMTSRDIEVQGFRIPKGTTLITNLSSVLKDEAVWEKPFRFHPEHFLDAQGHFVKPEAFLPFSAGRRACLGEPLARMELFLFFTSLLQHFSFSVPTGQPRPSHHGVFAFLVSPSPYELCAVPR
Method in brief: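 P450-Glo luminescent screen: recombinant CYP2D6 enzyme–proluciferin substrate mix preincubated with compound 10 min at room temperature, then NADPH regeneration added for 1 h at room temperature. Detection reagent added for 20 min; luciferin light read as relative luminescence units.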

[8] = molecular target: Cytochrome P450 2C9 (Homo sapiens) (UniProt P11712); test: Cytochrome P450 family 2 subfamily C member 9 (CYP2C9) small molecule antagonists: luciferase biochemical (cell-free) qHTS assay (AID 1645842; active = well fitted curve in the direction sought with a large enough effect in the repeat runs; an effect the other way counts as inactive or inconclusive; also: nearly all actives have a fitted effect of over 55% in size; also: potency is read from the fitted curve at half-maximal effect; as to activity change, negative = inhibition: series mostly up to about 57 µM)
Chain of Cytochrome P450 2C9 (Homo sapiens) (P11712 whole entry, looked up): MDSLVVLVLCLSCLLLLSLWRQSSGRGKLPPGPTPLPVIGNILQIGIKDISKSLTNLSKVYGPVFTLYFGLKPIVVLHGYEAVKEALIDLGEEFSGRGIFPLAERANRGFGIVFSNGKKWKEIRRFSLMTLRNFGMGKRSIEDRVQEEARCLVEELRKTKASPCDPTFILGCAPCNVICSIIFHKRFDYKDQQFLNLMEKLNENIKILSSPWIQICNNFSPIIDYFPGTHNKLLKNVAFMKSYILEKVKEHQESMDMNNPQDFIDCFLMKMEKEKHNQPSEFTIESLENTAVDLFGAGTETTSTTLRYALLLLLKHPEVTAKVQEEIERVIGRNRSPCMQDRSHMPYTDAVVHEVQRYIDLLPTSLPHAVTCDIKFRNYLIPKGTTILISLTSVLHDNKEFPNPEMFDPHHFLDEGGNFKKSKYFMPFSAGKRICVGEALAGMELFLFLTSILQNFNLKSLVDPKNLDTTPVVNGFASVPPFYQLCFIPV
Method in brief: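 Luminescence, after 20 min with luciferin detection reagent, reflected CYP2C9 turnover during a 1 h NADPH-driven reaction at 37C. Enzyme-substrate mix contained 0.4% bovine serum albumin and was preincubated with compound 10 min at room temperature.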

[9] = Primary qHTS for inhibitors of nuclear receptor binding SET domain protein 2 (NSD2) in an isogenic RCH-ACV NSD2 p.E1099K mutant (9B) (AID 1645876); also: nearly all actives have a fitted effect of over 70% in size; also: potency is read from the fitted curve at half-maximal effect
[10] = Primary qHTS for inhibitors of nuclear receptor binding SET domain protein 2 (NSD2) in an RCH-ACV wild type WT cells (2C) (AID 1645877); also: nearly all actives have a fitted effect of over 70% in size; also: potency is read from the fitted curve at half-maximal effect

Row | SMILES | Potency [1] | outcome [2] | Potency [3] | Potency [4] | Potency [5] | Potency [6] | Potency [7] | Potency [8] | Potency [9] | Potency [10] | activity change, negative = inhibition [1] | activity change, negative = inhibition [2] | activity change [3] | activity change, negative = inhibition [5] | activity change, negative = inhibition [7] | activity change, negative = inhibition [8]
1 | CCN(CC)CCNC(=O)COc1ccc(Cl)cc1 | inactive | inactive | inactive | inactive | inactive | inactive | 13.8 µM (active) | inactive | inactive | inactive |  |  |  |  |  | 
2 | NC[C@H]1O[C@H](O[C@H]2[C@H](O[C@@H]3O[C@H](CO)[C@@H](O)[C@H]3O)C(O)[C@H](N)C[C@@H]2N)[C@H](N)[C@@H](O)[C@@H]1O (stereo partly specified) |  |  |  | inactive |  |  |  |  |  |  | 6.77% [at 12.6 µM] (inactive) | 17.3% [at 11.5 µM] (inactive) | -8.96% [at 0.858 µM] (inactive) | -22.5% [at 7.35 µM] (inactive) | 6.46% [at 11.5 µM] (inactive) | 8.72% [at 11.5 µM] (inactive)
3 | O=C(COc1ccc(Cl)cc1)N1CCN(Cc2ccc3c(c2)OCO3)CC1 | inactive | inactive | inactive | inactive | inactive |  | 0.436 µM (active) | 12.3 µM (active) |  |  |  |  |  |  |  | 
4 | CC(=O)[C@H]1CC[C@H]2[C@@H]3C[C@H](C)C4=CC(=O)CC[C@]4(C)[C@H]3[C@@H](O)C[C@]12C | inactive | inactive | inactive | inactive | inactive | inactive |  | 0.86 µM (active) |  |  |  |  |  |  |  | 
5 | CCCCCCC[N+](CC)(CC)CCCCc1ccc(Cl)cc1 | inactive | inactive | inactive | inactive | inactive | inactive | 0.0977 µM (active) | inactive | 1.88 µM (active) | 1.88 µM (active) |  |  |  |  |  | 
6 | c1ccc(CNCCNCc2ccccc2)cc1 | inactive | inactive | inactive | inactive | inactive | inactive | 0.692 µM (active) | inactive | inactive | inactive |  |  |  |  |  | 
7 | Cc1c(C(C)C)c(=O)n(-c2ccccc2)n1C | inactive | inactive | inactive | inactive | inactive | inactive | inactive | inactive | inactive | inactive |  |  |  |  |  | 
8 | COc1cc2c(cc1OC)[C@@H]1CC(=O)[C@@H](CC(C)C)CN1CC2 | inactive | inactive | inactive | inactive | inactive | inactive |  | 15.5 µM (active) | inactive | inactive |  |  |  |  |  | 
9 | OC[C@H]1O[C@@H](n2cnc3c(=S)nc[nH]c32)[C@H](O)[C@@H]1O | inactive | inactive | inactive | inactive | inactive | inactive | inactive | 11 µM (active) | 0.473 µM (active) | 0.422 µM (active) |  |  |  |  |  | 
10 | CCOC(=O)n1ccn(C)c1=S | inactive | inactive | inactive | inactive | inactive |  | inactive | inactive |  |  |  |  |  |  |  | 
11 | CCCCOc1ccc(C(=O)CCN2CCCCC2)cc1 | inactive | inactive | inactive | inactive | inactive | 10 µM (active) | 4.9 µM (active) |  | 15 µM (active) | 13.3 µM (active) |  |  |  |  |  | 
12 | CCOC(=O)[C@H](CCc1ccccc1)N[C@@H](C)C(=O)N1Cc2ccccc2C[C@H]1C(=O)O | inactive | inactive | inactive | inactive |  | inactive | inactive | 6.92 µM (active) and inactive |  |  |  |  |  |  |  | 
13 | CCN(CC)CCOc1ccc(C(O)(Cc2ccc(Cl)cc2)c2ccc(C)cc2)cc1 (stereo unspecified) | inactive | inactive | inactive | inactive | inactive |  | 0.617 µM (active) |  | 5.31 µM (active) | 2.66 µM (active) |  |  |  |  |  | 
14 | CCOC(=O)OC(C)OC1=C(C(=O)Nc2ccccn2)N(C)S(=O)(=O)c2ccccc21 (stereo unspecified) | inactive | inactive | inactive | inactive |  | inactive | inactive |  | inactive | inactive |  |  |  |  |  | 
15 | NC(=O)CC[C@@H]1NC(=O)[C@H](Cc2ccccc2)NC(=O)[C@H](Cc2ccc(O)cc2)NC(=O)CCSSC[C@@H](C(=O)N2CCC[C@H]2C(=O)N[C@@H](CCCN=C(N)N)C(=O)NCC(N)=O)NC(=O)[C@H](CC(N)=O)NC1=O | inactive | inactive | inactive | inactive |  | inactive | inactive | inactive | inactive | inactive |  |  |  |  |  | 
16 | CCCC(=O)Nc1ccc(OCC(O)CNC(C)C)c(C(C)=O)c1 (stereo unspecified) | inactive | inactive | inactive | inactive |  | inactive | inactive |  |  |  |  |  |  |  |  | 
17 | O=c1[nH]c(=O)n([C@H]2CCCO2)cc1F | inactive | inactive | inactive | inactive |  | inactive | inactive | inactive | inactive | inactive |  |  |  |  |  | 
18 | O=C(OCCOCCO)c1ccccc1Nc1cccc(C(F)(F)F)c1 | inactive | inactive | inactive | inactive | inactive |  | 27.5 µM (active) | 17.4 µM (active) |  | 16.8 µM (active) |  |  |  |  |  | 
19 | COc1ccc(CCN2CCC(Nc3nc4ccccc4n3Cc3ccc(F)cc3)CC2)cc1 | inactive | inactive | inactive | inactive | inactive |  | 6.17 µM (active) | inactive | 7.5 µM (active) | 5.31 µM (active) |  |  |  |  |  | 
20 | CCCC(=O)O[C@]1(C(=O)CO)CC[C@H]2[C@@H]3CCC4=CC(=O)CC[C@]4(C)[C@H]3[C@@H](O)C[C@@]21C | inactive | inactive | inactive | inactive | inactive |  | inactive | inactive |  | 0.0299 µM (active) |  |  |  |  |  | 
21 | CC1(C)O[C@@H]2C[C@H]3[C@@H]4CCC5=CC(=O)CC[C@]5(C)[C@@]4(F)[C@@H](O)C[C@]3(C)[C@]2(C(=O)CCl)O1 | inactive | inactive | inactive | inactive |  | inactive | inactive | 8.71 µM (active) | inactive | inactive |  |  |  |  |  | 
22 | CN(C)CCOc1ccccc1Cc1ccccc1 | inactive | inactive | inactive | inactive |  | inactive | 1.95 µM (active) | inactive | inactive | inactive |  |  |  |  |  | 
